What all share (format): functional
Test [1] has as its system Plasmodium falciparum. Nature of the test: GSK_TCMDC: Inhibition of Plasmodium falciparum 3D7 in whole red blood cells, using parasite LDH activity as an index of growth. Test compounds present at 2uM.
For test [2], the system named is Plasmodium falciparum. Nature of the test: GSK_TCMDC: Inhibition of Plasmodium falciparum Dd2 in whole red blood cells, using parasite LDH activity as an index of growth. Test compounds present at 2uM.
Another test deals with HepG2. Nature of the test: GSK_TCMDC: Percent inhibition of human HepG2 cell line. Test compounds present at 10uM.

For `Cc1nc2ccc3ccc(CNc4ccc5c(c4)CN([C@@H](CCC(=O)O)C(=O)O)C5=O)cc3c2c(=O)[nH]1` [OSI-7904], the values for the Inhibition with Plasmodium falciparum [1], in the test with Plasmodium falciparum [2] and in the test on HepG2 were 94%, 95% and 41%, respectively.
Taken in the same sequence, the figures for `Cc1cc(C)n2nc(C(=O)Nc3cc(C(F)(F)F)ccc3N3CCOCC3)nc2n1` were 94%, 91% and 2%.
Consider `NC1=NC2(CCCCC2)N(OCCCCCCN2C(=O)c3ccccc3C2=O)C(N)=N1`, for which the values for the Inhibition with Plasmodium falciparum [1], in the test on Plasmodium falciparum [2] and in the test on HepG2 were 98%, 16% and 20%, respectively.
Taken in the same sequence, the figures for `CCOC(=O)c1cnc2c(C(F)(F)F)cccc2c1Nc1ccc(O)cc1` were 96%, 67% and 0%.
Taken in the same sequence, the figures for `Cc1cc(C(=O)Nc2ccc3c(ccn3C3CCCN(Cc4ccc(C(F)(F)F)cc4F)CC3)c2)no1` (stereo not given) were 92%, 95% and 19%.
In the same order, the values of `CCCCc1ccc(S(=O)(=O)Nc2ccc3c(c2)CCN(Cc2c[nH]c4cnccc24)CC3)cc1.O=C(O)C(F)(F)F` are 99%, 12% and 41%.
Consider `O=C(/C=C/c1ccc(Cl)c(Cl)c1)NCCCCCN1CCCN(C(=O)Nc2cc(Cl)cc(Cl)c2)CC1`, for which the Inhibition (in general, the drop in the measured response relative to a control, in per cent) was found to be 96% with Plasmodium falciparum [1], 4% in the test with Plasmodium falciparum [2] and 53% in the test on HepG2.
Consider `CCNC(=O)c1ccc2c(c1)c(C)c(C)n2Cc1ccc(F)cc1`, for which the Inhibition is given as 93% in the test with Plasmodium falciparum [1], 91% in the test with Plasmodium falciparum [2] and 25% in the test with HepG2.
For the compound `Cl.Cn1ccnc1S(=O)(=O)CCNCc1ccc(-c2ccc3ncnc(Nc4ccc(OCc5cccc(F)c5)c(Cl)c4)c3c2)o1`, the Inhibition with Plasmodium falciparum [1] is reported as 100%; in the test with Plasmodium falciparum [2], 94%; in the test on HepG2 it was 0%.
Taken in the same sequence, the figures for `CCN(CC)CCN(Cc1ccc(-c2ccc(C(F)(F)F)cc2)cc1)C(=O)Cn1c(CCc2ccc(F)c(F)c2)cc(=O)c2ccccc21.O=C(O)C(O)C(O)C(=O)O` were 95%, 26% and 23%.
Taken in the same sequence, the figures for `Cc1ccc(NC(=O)N2CCN(CCCCCNC(=O)/C=C/c3ccc(Cl)c(Cl)c3)CC2)cc1C` were 94%, 0% and 7%.
`CNC(=O)/C=C/c1cc(NC(=O)Nc2cc(C)nc3c(F)cccc23)ccc1OC`: the values for the Inhibition with Plasmodium falciparum [1], in the test on Plasmodium falciparum [2] and in the test on HepG2 were 98%, 70% and 0%, respectively.
In the same order, the values of `O=C(NCc1ccc(F)cc1)Nc1cccc(-c2ccc(-c3nc4ccccc4[nH]3)cc2)c1` are 100%, 49% and 45%.
In the same order, the values of `Oc1ccc2[nH]c(-c3cccc(F)c3)nc2c1CN1CCC(N2CCCC2)CC1` are 100%, 54% and 0%.
In the same order, the values of `Cc1ccc(C)c(C2CCN(CCCCNC(=O)c3ccc(NC(=O)c4ccc(Cl)cc4)cc3)CC2)c1` are 94%, 13% and 15%.
On to `CC(Oc1ccc(Cl)cc1)C(=O)NCCC1CCN(CCCCCNC(=O)/C=C/c2ccc(Cl)c(Cl)c2)CC1` (stereo not given), for which the Inhibition is on record as 89% with Plasmodium falciparum [1], 20% in the test on Plasmodium falciparum [2] and 48% in the test with HepG2.
Taken in the same sequence, the figures for `Cc1ccc(Nc2nccc(NCC(O)c3ccc(C(F)(F)F)cc3)n2)cc1` (stereo not given) were 100%, 100% and 53%.
In the same order, the values of `Nc1c(Cl)cc(C(O)CNCCCCCCOCCc2ccc(CO)s2)cc1Cl.O=C(O)/C=C/C(=O)O` (stereo not given) are 86%, 71% and 1%.
Turning to `CCC(C)c1ccc(NC(=O)C(C)c2ccc([N+](=O)[O-])cc2)cc1` (stereo not given), the Inhibition in the test on Plasmodium falciparum [1] is 100%; in the test with Plasmodium falciparum [2], 100%; in the test on HepG2, 14%.
In the case of `COc1ccc2ncc(F)c(CCN3CC(O)C(CNCc4ccc5ccccc5c4)C3)c2n1.Cl` (stereo not given), the Inhibition stood at 100% with Plasmodium falciparum [1], 78% with Plasmodium falciparum [2] and 57% in the test on HepG2.
In the same order, the values of `COc1ccc2nccc([C@@H](O)CN3CCC(NCc4cc5ccccc5nn4)CC3)c2c1.O=C(O)C(=O)O` are 94%, 16% and 5%.
Taken in the same sequence, the figures for `Cc1cccc2nc(-c3ccc(-c4ccc(CNCc5cnn(-c6ccccc6)n5)cc4)cc3)[nH]c12.O=C(O)C(F)(F)F` were 100%, 99% and 35%.
Taken in the same sequence, the figures for `COc1ccc2c(c1)CCN(CCN1CCC(CNC(=O)c3ccc(-c4ccc(C#N)cc4)cc3)CC1)C2` were 100%, 51% and 40%.
For `Fc1ccc2[nH]ccc(=NN=Cc3ccccc3Cl)c2c1`, the Inhibition came out at 100% with Plasmodium falciparum [1], 39% with Plasmodium falciparum [2] and 3% with HepG2.
In the same order, the values of `Cc1cc(Nc2cccc(Cl)c2)nc2ccc(NC(=O)c3ccc(=O)[nH]c3)cc12` are 100%, 23% and 12%.
Taken in the same sequence, the figures for `CCCNC[C@@H](O)[C@H](Cc1ccccc1)NC(=O)c1cc(NCC)cc(N2CCCC2=O)c1` were 100%, 76% and 0%.
`CCN1CCC(N(Cc2ccc(-c3ccc(C(F)(F)F)cc3)cc2)C(=O)Cn2c(CCc3cccc(F)c3F)cc(=O)c3c2CCCC3)CC1.O=C(O)C(O)C(O)C(=O)O`: the Inhibition in the test with Plasmodium falciparum [1] amounted to 100%; with Plasmodium falciparum [2] it was 96%; in the test with HepG2 it was 55%.
In the same order, the values of `COc1cc(CNC[C@@H](O)[C@H](Cc2ccccc2)NC(=O)c2cc(OC(C)C)cc(N3CCCCS3(=O)=O)c2)cc(OC)c1.Cl` are 100%, 94% and 7%.
Taken in the same sequence, the figures for `Cc1c(-c2ccc(C(=O)NC3CC(C)(C)NC(C)(C)C3)cc2)[nH]c2cc(Cl)c(Cl)cc12` were 98%, 68% and 34%.
In the case of `CCOc1cc2ncnc(Nc3ccc(OCc4c(F)cccc4F)c(OC)c3)c2cc1OCC.Cl`, the Inhibition in the test on Plasmodium falciparum [1] is 96%; in the test with Plasmodium falciparum [2], 60%; with HepG2 it was 7%.

These data come from ChEMBL document CHEMBL1157539, “Thousands of chemical starting points for antimalarial lead identification” (Nature, 2010).
